Data reported in PubChem BioAssay (NCATS).
“And” between values parts separate entries of the source, which are not always exact repeats. Equal entries are not always repeated. Records with an inconclusive call do not appear. A number with no mark means an inactive call. The source made the active and inactive calls. Calls follow the shape of the dose curve; as a rule, active = well fitted inhibition curve with a large enough effect; inconclusive = small, poorly fitted or top-dose-only effect; inactive = flat fitted curve, though single readings scatter.

Test: P-glycoprotein substrates identified in KB-8-5-11 adenocarcinoma cell line, qHTS therapeutic library screen (AID 1346987); also: nearly all actives have a fitted effect of over 65% in size
Details: KB-8-5-11 (P-gp overexpressing) viability, CellTiter-Glo, 72 h; series mostly up to 44.5 µM; activity change, negative = cytotoxicity: at the top concentration
Excerpt: The ATP-binding cassette transporters P-glycoprotein (P-gp) is known to limit brain penetration of many chemotherapy drugs. […] As such, we developed a high-throughput screen (HTS) to identify substrates of P-gp from a series of chemical libraries including the National Center for Advancing Translational Sciences Pharmaceutical Collection NPC, 2,816 compounds), testing a total of 10,804 compounds, most of which have known mechanisms of action. We used the CellTiter-Glo viability assay to test library compounds against the parental KB-3-1 human cervical adenocarcinoma cell line and the colchicine-selected sub-line KB-8-5-11 that over-expresses P-gp. KB-8-5-11 cells were also tested in the presence of a P-gp inhibitor (tariquidar) to assess reversability of transporter-mediated resistance. Of the tested compounds, a total of 90 P-gp substrates were identified including 55 newly identified P-gp substrates. Substrates were confirmed using an orthogonal killing assay against HEK-293 cells transfected with P-gp. As exemplars, we confirmed that […] (cyclin-dependent kinase inhibitor); AT9283, (Janus kinase 2/3 inhibitor); ispinesib (kinesin spindle protein inhibitor); gedatolisib (PKI-587, phosphoinositide 3-kinase/mammalian target of rampamycin inhibitor); GSK-690693 (AKT inhibitor); and KW-2478 (heat shock protein 90 inhibitor) were substrates , and direct ATPase stimulation was assessed. ABCG2 was also found to confer high levels of resistance to AT9283, GSK-690693 and gedatolisib, while ispinesib, AT7519 and KW-2478 were weaker substrates.
The HeLa derivative cell line, KB-3-1, and its colchicine-selected, P-gp-overexpressing subline, KB-8-5-11 were maintained in DMEM with 10% FCS and Pen/Strep with glutamine at 37 degree C in 5% CO2. For KB-8-5-11 cells, colchicine was added to the medium at a concentration of 100 ng/mL. HEK-293 cells transfected with empty vector (pcDNA) or vector containing human ABCB1 (MDR-19) or ABCG2 (R-5) have been described previously (Robey, Lin, Qiu, Chan & Bates, 2011) and were maintained in EMEM supplemented with 10% FCS, Pen/Strep and glutamine with 2 mg/ml G418 to select for the expression of the transporter. Cultures were confirmed to be free of mycoplasma infection using the MycoAlert Mycoplasma Detection Kit (Lonza, Walkersville, MD). For the screen, assay medium was identical to culture medium except for KB-8-5-11 where colchicine was excluded from the medium.
All cell lines were plated into 1536-well plates at 500 cells/well in 5 uL media. Compounds were then pinned in dose-response using a 1536-head pin tool (Kalypsis, San Diego, CA) and plates were incubated at 37 degree C in 5% CO2 for an additional 72 h. CellTiter-Glo reagent (Promega) was dispensed into the wells, incubated for 5 min and luminescence was read on a ViewLux instrument (Perkin-Elmer). Cytotoxic compounds were defined as those that yielded a curve class of -1.1, -1.2, -2.1, -2.2, -2.3, or -2.4, a maximum response of >50% and an AC50 of < 10 uM. Cherry-picked hits from screening analysis were tested with both the KB pair of cell lines, and the pcDNA (empty vector control) and MDR-19 (P-gp overexpressing) pair were tested, in the absence and presence of tariquidar.
% is scaled to controls: 0 for no effect and ±100 for the full control effect; potency is read from the fitted curve at half-maximal effect.

Compound | Potency | activity change, negative = cytotoxicity | outcome
Oc1cc[c]([Hg][Cl])cc1 | 5.8 µM (active) and 6.51 µM (active) |  | 
CCCCCn1cc(C(=O)C2C(C)(C)C2(C)C)c2ccccc21 |  | -16.7% | 
CCOP(=S)(OCC)SCSc1ccc(Cl)cc1 |  | 2.31% | 
C[N+](C)(C)CC(=O)[O-] |  | 4.31% | 
CCCSc1cc(OC)c(CCN)cc1OC | 20 µM (active) |  | 
C#CC1(O)CCC2C3CCC4=CC(=O)CCC4=C3C=CC21C (stereo not given) | 2.91 µM (active) |  | 
COc1cc(C[C@H](C)N)c(OC)cc1C |  | -21.6% [at 93.4 µM] | 
C[C@]12CC[C@H]3[C@@H](CCC4=C/C(=N/OCC(=O)O)CC[C@@]43C)[C@@H]1CC[C@@H]2O |  | 7.11% | 
Cc1cccc(NC(=O)c2ccc(C(F)(F)F)cc2C(=O)O)n1 |  |  | inactive
O=C1Nc2ccc3ncsc3c2/C1=C/c1cnc[nH]1 | 1.64 µM (active) |  | 
CNC(C)Cc1ccccc1 (stereo not given) |  | 17.1% [at 93.4 µM] | 
O=C1NC(=O)c2c1c1c3ccccc3[nH]c1c1[nH]c3ccccc3c21 |  | -22.4% | 
CC(=O)OC[C@]12C[C@H](OC(C)=O)C(C)=C[C@H]1O[C@@H]1[C@H](O)[C@@H](O)[C@@]2(C)[C@]12CO2 | 0.904 µM (active) |  | 
CN(C)[C@@H]1C(=O)C(C(N)=O)=C(O)[C@@]2(O)C(=O)C3=C(O)c4c(O)ccc(Cl)c4[C@@](C)(O)C3C[C@@H]12 (stereo not given in full) |  | -16.5% | 
NNC(=O)c1nn(Cc2ccc(Cl)cc2Cl)c2ccccc12 |  | -18.8% | 
CNc1ccc2oc(C[C@H]3O[C@@]4(CC[C@H]3C)O[C@H](C(C)C(=O)c3ccc[nH]3)[C@H](C)C[C@H]4C)nc2c1C(=O)O (stereo not given in full) | 2.06 µM (active) |  | 
O=C(CC1NCCC[C@H]1O)Cn1cnc2cc(Br)c(Cl)cc2c1=O (stereo not given in full) |  | -21.2% | 
C/C=C(\C)C(=O)O[C@@H]1[C@@H](C)[C@]2(O)C3C=C(C)C(=O)[C@@]3(O)CC(CO)=C[C@H]2C2C(C)(C)[C@@]21OC(=O)C(C)CC (stereo not given in full) |  | -18% [at 17.3 µM] | 
CC(O)(c1ccccc1)C(Cc1ccc(Cl)cc1)n1cncn1 (stereo not given) |  | -20.1% | 
C=CCN1CCC2(C)c3cc(O)ccc3C[C@H]1[C@H]2C |  | -2.59% | 

Compound | Potency | activity change, negative = cytotoxicity | outcome
CCOC(=O)c1ccnc2cc(C(OCCN3CCCCC3)c3ccccc3Cl)sc12 (stereo not given) |  | -8.83% | 
CC[C@@H]1C[C@H]2CC[C@H](O2)[C@H](C)C(=O)O[C@@H](C)C[C@@H]2CC[C@@H](O2)[C@@H](C)C(=O)O[C@H](CC)C[C@H]2CC[C@H](O2)[C@H](C)C(=O)O[C@@H](C)C[C@@H]2CC[C@@H](O2)[C@@H](C)C(=O)O1 | 1.93 µM (active) |  | 
CCOc1ccc(Oc2ccc(OCc3cc(F)ccc3F)cc2)c(N)c1 |  | 6.04% | 
C[C@H]1CCC/C=C/C2C[C@H](O)C[C@H]2[C@H](O)/C=C/C(=O)O1 (stereo not given in full) | 0.184 µM (active) |  | 
COc1ccc2c3c4n(c2c1)[C@@H](C=C(C)C)OOC(C)(C)C[C@@H]4N1C(=O)[C@@H]2CCCN2C(=O)[C@]1(O)[C@H]3OCC=C(C)C |  | -14.8% [at 17.3 µM] | 
Cc1ccc2c(c1)[C@H]1CN(C)CC[C@H]1N2C(=O)CSc1nnnn1-c1ccc(Cl)cc1 |  | -9.43% | 
C[C@H]1C/C=C/[C@H]2[C@@H]3O[C@]3(C)[C@@H](C)[C@H]3[C@H](Cc4ccccc4)NC(=O)[C@]32OC(=O)O/C=C/[C@@](C)(O)C1=O | 2.24 µM (active) |  | 
CN1CC[C@@]23CCCC[C@@H]2[C@@H]1Cc1ccc(O)cc13 |  | 3.35% | 
C[C@H]1CN(CC[C@H](O)C2CCCCC2)CC[C@@]1(C)c1cccc(O)c1 |  | -27.4% | 
C=C1[C@@H](O)[C@]2(O)OC[C@]34C2[C@]2(C)C(C[C@H]3OC(=O)[C@H](O)[C@@]14O)C(C)=CC(=O)[C@H]2O (stereo not given in full) |  | -16.1% [at 17.3 µM] | 
CN(C)CCO |  | 2.68% | 
OCCN(CCO)CCO |  | 1.04% | 
CN[C@]1(c2ccccc2Cl)CCCCC1=O |  | -0.0166% | 
COC1CC(OC2CCC3(C=O)C(CCC4C3CCC3(C)C(C5=CC(=O)OC5)CCC43O)C2)OC(C)C1O (stereo not given) | 0.178 µM (active) |  | 
N#Cc1cn([C@@H]2O[C@H](CO)[C@H](O)[C@@H]2O)c2ncnc(N)c12 | 0.0206 µM (active) |  | 
Fc1cc(F)c2c(c1)[C@H]1C=CC[C@H]1C(c1cccnc1)N2 (stereo not given in full) | 4.61 µM (active) |  | 
C[C@@H]1CCC2[C@@H](C)C(=O)OC3O[C@@]4(C)CCC1[C@]32OO4 (stereo not given in full) |  | -16.6% | 
COC(=O)C12C(=O)C(C)(O)C(=O)C1(C)C(C)=CC1C34CCC(OC3=O)C(C)(C)C4CCC12C (stereo not given) |  | -18.1% [at 17.3 µM] | 
Clc1ccc([C@]23CNC[C@H]2C3)cc1Cl |  | -0.874% | 
C=C1[C@@H](C)[C@H]2[C@H](Cc3ccccc3)NC(=O)[C@]23OC(=O)/C=C/C(=O)CCC[C@@H](C)C/C=C/[C@H]3[C@@H]1O | 5.8 µM (active) |  | 
